Source: PubChem BioAssay (National Center for Advancing Translational Sciences (NCATS))
Sampled rows, rich in hits. Any-hit rate of the full collection: about 2.4%.
Pol eta inh-1 – inhibitors of human DNA polymerase eta; Q9Y253; recombinant Pol eta, fluorescent DNA replication assay; Potency, µM (titrated, usually from 114 µM), for the others: at the highest dose activity change, negative = inhibition, most hits filed as inhibitors; hit rate 1.2% among 390,000; AID 588591; note: % is set by controls: 0 for no effect and ±100 for the full control effect
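Pol eta at 10 nM preincubated with compounds 15 min at room temperature; reaction started with fluorescent substrate (50 nM final) and read kinetically at 0 and 10 min.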
Pol iota inh – DNA polymerase iota (human) inhibition | Pol iota fluorescent replication assay, 10 min | hit rate 1% among 390,000 | Q9UNA4 | Potency, µM (doses to about 115 µM), inactives show at the highest dose activity, negative = inhibition, most hits filed as inhibitors
Target sequence (Q9UNA4 whole entry, looked up): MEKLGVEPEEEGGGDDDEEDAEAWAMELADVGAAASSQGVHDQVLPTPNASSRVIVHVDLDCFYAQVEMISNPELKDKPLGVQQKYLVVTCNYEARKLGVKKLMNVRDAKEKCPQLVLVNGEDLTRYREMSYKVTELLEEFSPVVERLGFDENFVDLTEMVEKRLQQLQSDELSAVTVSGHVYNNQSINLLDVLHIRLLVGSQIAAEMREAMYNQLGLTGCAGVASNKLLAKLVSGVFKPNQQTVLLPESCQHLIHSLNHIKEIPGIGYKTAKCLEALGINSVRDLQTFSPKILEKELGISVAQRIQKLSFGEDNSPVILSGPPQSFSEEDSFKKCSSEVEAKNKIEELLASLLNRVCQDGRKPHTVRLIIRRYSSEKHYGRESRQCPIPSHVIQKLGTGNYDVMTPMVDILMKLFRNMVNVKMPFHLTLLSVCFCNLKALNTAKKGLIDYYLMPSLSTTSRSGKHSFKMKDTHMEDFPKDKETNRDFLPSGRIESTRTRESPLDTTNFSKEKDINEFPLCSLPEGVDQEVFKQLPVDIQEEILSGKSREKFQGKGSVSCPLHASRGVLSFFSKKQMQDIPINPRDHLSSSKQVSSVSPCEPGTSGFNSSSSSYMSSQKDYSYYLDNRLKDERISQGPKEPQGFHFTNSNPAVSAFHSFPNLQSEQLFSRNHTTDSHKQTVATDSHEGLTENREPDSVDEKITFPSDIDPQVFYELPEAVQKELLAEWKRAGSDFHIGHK
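Pol iota at 10 nM preincubated 15 min with compounds at room temperature; reaction started with fluorescent substrate, 50 nM final. Fluorescence read kinetically at 0 and 10 min; buffer-only wells as negative control.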
Pol kappa inh-1 – inhibitors of human DNA polymerase kappa | purified Pol kappa, fluorescent DNA synthesis assay, 10 min | AID 588579 | Q9UBT6 | Potency, µM (highest dose often 107 µM), for the others: top-dose activity, negative = inhibition, actives largely listed as inhibitors | hit rate 0.53% among 400,000; note: % is set by controls: 0 for no effect and ±100 for the full control effect
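Kinetic fluorescence readout at 0 and 10 min followed reaction start with substrate at 50 nM final. Beforehand, enzyme (10 nM Pol kappa) stood 15 min with compound at room temperature; buffer-only wells were negative controls.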
WRN inhibitor – inhibitors of human WRN helicase; Q14191; WRN helicase unwinding, fluorescent forked duplex, kinetic; hit rate 0.46% among 360,000; Potency, µM (titrated, usually from 114 µM), for the others: top-dose activity change, negative = inhibition, hits mostly inhibitors; note: % is set by controls: 0 for no effect and ±100 for the full control effect; nearly all actives have a fitted effect of over 55% in size
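WRN at 20 nM final was preincubated with compound for 15 min at room temperature; reaction started with 100 nM forked duplex oligonucleotide carrying fluorophore and quencher plus 2 mM ATP (final). Unwinding followed kinetically by red fluorescence (ex 525/em 598 nm).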
FEN1 inh-1 – blocks human flap endonuclease 1 | P39748 | Recombinant FEN1 flap cleavage, fluorescence, 15 min | Potency, µM (titrated, usually from 114 µM), for inactives: at the highest dose activity change, negative = inhibition, hits mostly inhibitors | hit rate 0.35% among 390,000 | AID 588795; note: % is set by controls: 0 for no effect and ±100 for the full control effect; nearly all actives have a fitted effect of over 65% in size
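FEN1 at 10 nM, compound pretreatment for 15 min (room temperature), 50 nM final substrate to initiate; endpoint reads at 0 and 15 min; DMSO-only plates used as vehicle background.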
POLB inh – DNA polymerase beta (human) inhibition; P06746; Pol beta primer extension/strand displacement, fluorescence kinetic; Potency, µM (titrated, usually from 114 µM), for inactives: top-dose activity change, negative = inhibition, actives largely listed as inhibitors; hit rate 1.3% among 340,000; AID 485314; note: % is set by controls: 0 for no effect and ±100 for the full control effect
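Pol beta (10 nM) was preincubated with compound for 15 min at room temperature. The reaction was then started with 50 nM substrate and read immediately and after a further 10 min at room temperature.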
PGK validate – validation of Trypanosoma brucei phosphoglycerate kinase inhibitors; shares compounds with Pol kappa inh-1; TbPGK coupled GAPDH assay, Kinase-Glo luminescence; Potency, µM (series often up to 57.5 µM), for the others: at the highest dose activity change, negative = inhibition, most hits filed as inhibitors; hit rate 79% among 500; note: % is set by controls: 0 for no effect and ±100 for the full control effect; nearly all actives have a fitted effect of over 65% in size
Pol iota confirm – Human Pol iota inhibitor confirmatory assay; shares compounds with Pol kappa inh-1; AID 720496; hit rate 77% among 1,500; Pol iota primer extension, TAMRA/BHQ fluorescence; Potency, µM, usual class: inhibitors
Pol kappa inh-2 – Pol kappa (human) inhibition, cherry-pick confirmation; hit rate 76% among 920; Potency, µM, actives largely listed as inhibitors; AID 720501; shares compounds with Pol eta inh-1; purified Pol-kappa, fluorescent strand-displacement substrate
Pol eta inh-2 – Pol eta (human) inhibition, cherry-pick confirmation | shares compounds with Pol eta inh-1 | Pol eta primer extension, TAMRA/BHQ fluorescence, 10 min | Potency, µM, actives largely listed as inhibitors | hit rate 64% among 2,600 | AID 720502
FEN1 inh-2 – FEN1 inhibition, cherry-pick retest. shares compounds with FEN1 inh-1. FEN1 flap cleavage, TAMRA/BHQ2 fluorogenic DNA substrate. AID 720498. Potency, µM, hits mostly inhibitors. hit rate 79% among 880; note: nearly all actives have a fitted effect of over 60% in size
An asterisk follows results filed as active; u = inconclusive; x = no result shown; [ ] = another dose, or the depositor's remark. Calls come from the whole dose curve; as a rule, active = well fitted curve in the direction sought with a large enough effect; inconclusive = small, poorly fitted or top-dose-only effect, or another doubt; inactive = no such curve, though single readings can be large; an effect the other way counts as inactive or inconclusive. Potency is the fitted concentration of half-maximal effect.

SMILES | Pol eta inh-1 | Pol iota inh | Pol kappa inh-1 | WRN inhibitor | FEN1 inh-1 | POLB inh | Pol iota confirm | Pol eta inh-2 | FEN1 inh-2 | others
Cn1c2ccccc2c(=O)c2ccc(C#Cc3ccccn3)cc21 | 28µM* | 32µM* | -19% | -11%[11.6 µM] | 5% | 25µM* | u | x | x
Cn1cccc1CC(=O)N/N=C/c1ccco1 | -8% | 22% | -27% | -1% | 2% | u | x | x | x
CCc1cc2c(cc3c(=O)n(CC(=O)NC4CCCCC4)ncn32)s1 | -3% | 14% | 13% | x | -4% | -4% | x | x | x
COc1cc(Cl)c(C)cc1NC(=O)CSc1ncc(S(=O)(=O)c2ccc(C(C)(C)C)cc2)c(=O)[nH]1 | 10µM* | u | u | x | u | 10µM* | 21* | 30* | 48* | PGK validate=21µM*
CCN(CC)C(=O)COC(=O)c1cc(-c2ccco2)nc2ccccc12 | 40µM* | 14µM* | 79µM* | u | u | 28µM* | 47* | 67* | x
O=C(NCc1ccc2c(c1)OCO2)c1cc2ncc(Br)cn2n1 | 10µM* | 22µM* | -43% | u | 7% | 14µM* | u | u | x
CN(CC(=O)Nc1cccc(F)c1)C(=O)c1cccc(-n2cccc2)c1 | 7.9µM* | 20µM* | u | 32µM* | -14% | x | 30* | 76* | x
O=C1c2ccccc2-c2onc3ccc(N4CCCC4)c1c23 | u | 35µM* | -21% | 22µM* | 22µM* | 79µM* | 60* | u | 38* | Pol kappa inh-2=u
CC(C)c1ccc(C(=O)Nc2ccc(-c3nc4ccccc4s3)c(Cl)c2)cc1 | -10% | -5% | 8% | x | 1% | 9% | x | x | x
CCCCC(=O)Nc1sc2c(c1-c1nc3ccccc3s1)CCN(C(C)C)C2 | x | x | x | x | x | x | u | x | 34* | Pol kappa inh-2=11*
CC(C1SC(=S)NC1=O)C1SC(=S)NC1=O (stereo not drawn) | 5µM* | x | x | u | x | x | 42* | 9.5* | u | Pol kappa inh-2=17*
Cc1ccc(N2C(=O)c3ccccc3C2C(=O)c2ccc(O)cc2O)cc1 (stereo not drawn) | 79µM* | 11µM* | 11µM* | u | 40µM* | 35µM* | 19* | 30* | 34*
CCOC(=O)CN1C(=O)S/C(=C/c2ccc(C)o2)C1=O | -12% | 77% | -15% | 0% | 0% | -21% | x | x | x
COc1ccc(CCNC(=O)Cn2nc(C)c3c(C)n(-c4ccc(C)cc4)nc3c2=O)c(OC)c1 | u | u | -23% | x | u | 35µM* | 67* | 85* | 48* | Pol kappa inh-2=27*
Cc1sc(NC(=O)Cc2ccc3c(c2)OCO3)nc1-c1ccc2c(c1)CCN2C(=O)c1cccc(F)c1 | 0% | 19% | -3% | 4% | -6% | 3% | x | x | x
Cc1cccc(-n2c(=O)c3c(c4cc(C)ccc4n3C)n(CC(=O)NCCC3=CCCCC3)c2=O)c1 | -1% | 8% | -6% | x | 15% | u | x | x | x
COCCN=c1scc(-c2ccco2)n1/N=C/c1ccc(O)c(O)c1O | 4.5µM* | 2µM* | 0% | 28µM* | 35µM* | 2.8µM* | 11* | 9.5* | u
COc1cccc(NC(=O)Cn2cc(C(=O)c3ccc(C)cc3)c(=O)c3cc(OC)ccc32)c1 | 79µM* | u | 2% | x | 79µM* | 20µM* | 47* | x | u
CC(C)(C)C1CCc2oc3ccc(NS(=O)(=O)c4ccc(C(=O)O)cc4)cc3c2C1 (stereo not drawn) | u | u | u | x | -22% | u | x | x | x | Pol kappa inh-2=u
CCN(CC)CCOC(=O)c1ccc(NC(=O)CCCN2C(=O)/C(=C\c3cccs3)SC2=S)cc1 | -19% | u | -6% | -3%[11.6 µM] | u | -2% | x | x | u
O=C(NC(c1ccco1)c1cc(Cl)c2cccnc2c1O)c1ccsc1 (stereo not drawn) | x | x | x | x | x | x | x | x | u
Cc1cccc(Cn2cnc3c(cnn3C(C)(C)C)c2=O)c1F | x | 0% | 2% | x | -23% | x | x | x | x
CC1OC(Oc2c(-c3cc(O)c(O)c(O)c3)oc3cc(O)cc(O)c3c2=O)C(O)C(O)C1O (stereo not drawn) | u | u | 50µM* | -3%[11.6 µM] | 2.2µM* | 14µM* | u | x | 2.7*
CCCCN(C)C1=CC2=CC(=C(C#N)C#N)CCC2CC1 (stereo not drawn) | u | u | -27% | u | 22µM* | -2% | 75* | 76* | 76* | Pol kappa inh-2=u
COc1cc(C2c3c([nH]c(=O)[nH]c3=O)Nc3ccc4ccccc4c32)cc(OC)c1OC (stereo not drawn) | 79µM* | 18µM* | 25µM* | 20µM* | 28µM* | 8% | 42* | 60* | 30*
SMILES | Pol eta inh-1 | Pol iota inh | Pol kappa inh-1 | WRN inhibitor | FEN1 inh-1 | POLB inh | Pol iota confirm | Pol eta inh-2 | FEN1 inh-2 | others
N#Cc1cc(C(=O)c2cc(F)ccc2O)cn(-c2nccs2)c1=O | 28µM* | u | u | u | u | 18µM* | x | u | x
O=[N+]([O-])c1ccc(O/N=[N+](\[O-])N2CCCCC2)c([N+](=O)[O-])c1 | x | 35% | -22% | x | 0% | x | x | x | x
CC1=NN2C(=N)/C(=C\c3cc(C)n(-c4cccc(C)c4)c3C)C(=O)N=C2S1 | -18% | -22%[58.9 µM] | -10% | -19% | -5% | 0% | x | x | x
CCc1ccccc1NC(=O)c1ccc(Cn2nc(N3CCN(c4ccccc4)CC3)ccc2=O)o1 | -4% | 79µM* | u | x | 10% | 16µM* | u | 76* | x | Pol kappa inh-2=34*
Cc1ccc(NC(=O)CN2C(=O)N/C(=C/c3ccccc3OCc3cccc(C(=O)O)c3)C2=O)cc1 | 25µM* | 20µM* | u | 50µM* | 71µM* | 35µM* | 42* | u | 76* | PGK validate=16µM*
CCOc1ccc2nc(N3C(=O)/C(=C/c4ccccc4)NC3=S)sc2c1 | u | -16% | -2% | -16% | u | 0%[57.1 µM] | x | x | x
